LASV entry inh = blocks Lassa virus binding to or entry into cells; Lassa virus pseudotype entry inhibition, cell reporter; Potency, µM (top dose mostly 37.9 µM), hits mostly inhibitors; 300,000 compounds, 1.2% hits; calls by dose curve; tested in HEK293 cells; also: nearly all actives have a fitted effect of over 50% in size
Marburg entry inh = inhibitors of Marburg virus binding or cell entry; Marburg virus pseudotyped entry inhibition, cell reporter; Potency, µM (series often up to 37.8 µM), actives largely listed as inhibitors; 300,000 compounds, 1.8% hits; calls by dose curve; tested in HEK293 cells
CHX counter = counter-screen hit for Shiga toxin inhibitors, cycloheximide; cell reporter, cycloheximide protein synthesis inhibition counterscreen; max response, %; 300,000 compounds, 12% hits; in the data active = max response mostly above about 13%, no sharp cut-off; inactive = mostly below about 14%; also: read at 38.3 µM for the half of the compounds with a filed dose
HCV inh = inhibitors of hepatitis C virus infection | Huh7.5.1 HCVcc-Cre infection, luciferase reporter, 44 h | Potency, µM (titrated, usually from 41.8 µM), actives largely listed as inhibitors | 340,000 compounds, 3.4% hits | AID 651820; active = well fitted inhibition curve with a large enough effect; inconclusive = small, poorly fitted or top-dose-only effect, or another doubt; inactive = no such curve, though single readings can be large or run the other way
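Infectious HCVcc-Cre (~0.5 moi) was added to cells just after compound, with cells seeded 4 h earlier at 1,000 per well. Luciferase activity after 44 h culture reported infection; substrate was incubated 15 min at room temperature before reading.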
FMDV inh = blocks foot and mouth disease virus; 410,000 compounds, 1.2% hits; Potency, µM (top dose mostly 57.9 µM), most hits filed as inhibitors; FMDV antiviral cell-based qHTS; calls by dose curve; tested in HEK293T cells; also: read-out not given here; nearly all actives have a fitted effect of over 45% in size
Shiga toxin inh = blocks Shiga toxin action in Vero cells; Vero cells, Shiga toxin protein synthesis inhibition reporter; 290,000 compounds, 9.2% hits; AID 2315; inhibition, % at 38.7 µM; in the data active = inhibition mostly above about 28%, no sharp cut-off; inactive = mostly below about 43%
Numbers stand for hits; . = inactive; ? = inconclusive; / = no result shown; + = active, no number. Hits are enriched below; roughly 13% of the tested compounds scored in any of these assays.

SMILES | LASV entry inh | Marburg entry inh | CHX counter | HCV inh | FMDV inh | Shiga toxin inh
CCOC(=O)N1CCN(C(=O)c2cc3ccc(OC)cc3[nH]2)CC1 | . | . | . | . | . | .
CC12CN3CCN(CC(C3)/C1=N\NC(=O)Nc1cccc(Cl)c1)C2 | . | ? | 26.3 | . | . | .
Cc1ccc(C(=O)O)cc1S(=O)(=O)N1CCSCC1 | . | . | . | . | . | .
C=Cc1ccc(CC2(C)C(=O)Nc3c(Cl)cccc32)cc1 (centres undefined) | / | / | / | / | . | /
CC(=O)Nc1ccc(SCC(Cc2ccccc2)N2CCN(CCc3ccccc3)CCC2=O)cc1 (centres undefined) | / | / | . | / | / | .
CCCN1C(=O)c2[nH]nc(-c3ccccc3)c2C1c1cccc(O)c1 (centres undefined) | . | ? | / | / | . | /
Cc1nnc(SCCN2C(=O)c3ccccc3C2=O)nc1C | / | / | / | . | . | /
O=C(Nc1ccccc1)C1=C[C@H](c2ccc3c(c2)OCO3)C[C@H](OCc2ccc(CO)cc2)O1 | / | / | 72.6 | ? | . | 103.6
CC(C)c1nnc(NC(=O)c2cnccn2)s1 | . | . | 16.6 | . | . | 38.1
CC(C)CC(=O)Nc1nnc(-c2ccco2)s1 | ? | . | 29.2 | . | / | .
COc1ccc(NC(=O)CSc2c3c(nc4ccccc24)CCC3)cc1Cl | . | . | / | / | . | /
CO/N=C(\Cn1ncc(N2CCOCC2)c(Br)c1=O)c1ccc(Cl)cc1 | / | / | . | . | . | .
CCC(=O)Nc1nc(C)c(-c2csc(Nc3cccc(O)c3)n2)s1 | / | / | 36.0 | 7.08µM | . | 50.1
COC(=O)c1c(NS(=O)(=O)c2ccccc2)csc1C | . | ? | . | . | . | .
COc1ccccc1-n1c(/C=C/c2ccccn2)nc2ccccc2c1=O | ? | ? | . | ? | ? | .
CN(CC1CCCO1)S(=O)(=O)c1ccc(C(=O)Nc2nccs2)cc1 (centres undefined) | / | / | 24.1 | . | . | 21.7
CCOc1ccc(NC(=O)C(C)Oc2ccccc2C(=O)Nc2cccc(Cl)c2Cl)cc1 (centres undefined) | . | ? | . | . | . | .
COC(=O)c1ccc(OC(=O)N2CCOCC2)cc1 | / | / | . | . | . | /
COc1ccc2[nH]c(C(=O)NCCCn3ccnc3)cc2c1 | ? | . | . | . | . | .
CCc1nnc(NS(=O)(=O)c2ccc(N/C=C\C(=O)c3cccc(OC)c3)cc2)s1 | . | . | 32 | . | . | 72
Cc1ccc(S(=O)(=O)N2[C@@H](c3ccc(Cl)cc3)C(C(=O)O)=C[C@H]2C(C)(C)C)cc1 | / | / | / | . | . | /
Cc1cc(C)cc(NC(=O)Cc2noc3ccccc23)c1 | ? | / | / | / | . | /
CC(=O)Nc1nnc(CSCc2ccccc2F)s1 | . | ? | 23 | . | . | .
Cn1ccc(C(=O)Nc2ccc(Br)cc2Br)n1 | ? | ? | 104 | ? | . | 167
COc1ccc2nc(Nc3nc4cc5c(cc4s3)OCO5)sc2c1 | . | ? | 23 | . | . | 64
SMILES | LASV entry inh | Marburg entry inh | CHX counter | HCV inh | FMDV inh | Shiga toxin inh
CCN(CC)S(=O)(=O)c1cc(OC)c(Cl)cc1Cl | . | . | 27.7 | . | . | .
CCOc1ccc(C(=O)NC(=S)Nc2ccccc2N2CCCCC2)cc1[N+](=O)[O-] | ? | ? | . | ? | . | .
Cc1ccc(-c2nn(-c3ccccc3)cc2CN(Cc2ccccc2)C(=O)c2ccco2)o1 | ? | ? | . | 10µM | 28µM | .
CC(C)(C)c1ccc(OCCC(=O)Nc2cccc(S(=O)(=O)N3CCOCC3)c2)cc1 | ? | ? | . | / | 25µM | .
O=C(O)c1cc(O)ccc1NC(=O)C(c1ccccc1)c1ccccc1 | / | / | . | . | . | .
COc1ccc(C=Nc2cccc3c(=O)[nH][nH]c(=O)c23)c2ccccc12 | . | . | . | . | . | .
CC1(C(=O)OCC(=O)Nc2cc(S(=O)(=O)N3CCOCC3)ccc2Cl)CC1(Cl)Cl (centres undefined) | / | / | / | ? | . | /
Cc1cc(/C=C(\C#N)c2nc3ccccc3[nH]2)c(C)n1C | 10µM | ? | 23.4 | ? | . | 67.1
NC(=O)CSc1nnc(NC(=O)C23CC4CC(CC(C4)C2)C3)s1 | / | / | 36 | . | . | .
Nc1nnc(-c2cccc([N+](=O)[O-])c2)s1 | . | ? | . | . | . | .
Cc1ccccc1COC(=O)c1cc([N+](=O)[O-])ccc1N1CCOCC1 | / | / | . | 13µM | . | .
O=C(NCc1ccc2c(c1)OCO2)c1cccc(F)c1 | . | . | . | . | . | .
CCOC(=O)c1cc(-c2ccccc2)n(-c2cccc(C(=O)Nc3ccc(F)c(F)c3)c2)c1C | . | / | / | / | ? | /
CC(C)c1ccc(/C=C2\C(=O)N(CCN3CCOCC3)C(=S)N2C)cc1 | ? | ? | . | 10µM | ? | .
Cc1nc2ccc(NC(=O)Cc3ccsc3)cc2s1 | . | . | 28 | . | . | .
CC(Sc1nnc(-c2cccnc2)n1-c1ccccc1F)C(=O)N1CCCc2ccccc21 (centres undefined) | / | . | 17 | . | / | .
CCOc1nc(NCc2ccco2)nc(Nc2ccc(OC)cc2)n1 | . | . | 27 | ? | . | .
O=[N+]([O-])c1ccc(/C=N/Nc2ccccn2)cc1 | / | / | 20.0 | . | . | 60.3
Cc1nc2ccc(NC(=O)Cc3ccccc3F)cc2s1 | / | ? | 58 | . | . | 103
Cc1cccc(NC(=S)NNC(=O)c2csc3c2CCCC3)c1 | . | ? | 29 | / | . | .
CN1CCN(C(=O)/C=C/c2ccc(Cl)cc2)CC1 | . | ? | 24.5 | . | . | .
Cc1ccc(-c2cn(-c3ccccc3)c(SCC(=O)NC3CCS(=O)(=O)C3)n2)cc1C (centres undefined) | . | ? | 52.7 | . | . | +
Cc1ccccc1C(=O)O/N=C1\CCS(=O)(=O)c2sccc21 | . | . | 39 | . | . | 83
CCc1nnc(NS(=O)(=O)c2ccc(N/C=C\C(=O)c3ccc(F)cc3)cc2)s1 | / | / | 47 | . | . | 66
O=C(N/N=C/c1cccs1)c1cc(-c2cccc3ccccc23)n[nH]1 | / | . | 47 | ? | . | .
SMILES | LASV entry inh | Marburg entry inh | CHX counter | HCV inh | FMDV inh | Shiga toxin inh
O=C(Nc1ccc(N2CCCC2=O)cc1)c1cccc(F)c1 | . | ? | 38.6 | . | / | 76.0
COc1ccccc1Nc1nc(-c2ccc3c(c2)NC(=O)CO3)cs1 | / | / | 20.0 | 10µM | ? | .
COc1ccccc1C(=O)NC(=O)COC(=O)c1ncc(Cl)c(Cl)c1Cl | . | . | / | . | . | /
Cc1cc(C)nc(Sc2ccc([N+](=O)[O-])cc2[N+](=O)[O-])n1 | ? | ? | . | . | 7.1µM | .
Cn1c(SCc2n[nH]c(=S)o2)nnc1-c1ccccc1 | . | ? | . | . | . | .
Cc1ccc2c(c1)C1CN(C)CCC1N2S(=O)(=O)c1ccc(C#N)cc1 (centres undefined) | / | / | / | . | . | /
NC(=O)CCc1nc2cc(C(F)(F)F)ccc2n(Cc2ccccc2)c1=O | . | ? | . | . | . | .
CCOc1ccc(C(=O)N2CCCC2)cc1 | . | . | . | . | . | .
COc1ccc2nc(Sc3c([N+](=O)[O-])nc(C)n3Cc3ccccc3)[nH]c2c1 | 16.4µM | ? | . | ? | 15.8µM | .
Cc1cccc(N2CCN(C(=O)COc3ccc4c(C)cc(=O)oc4c3C)CC2)c1C | ? | ? | . | 10µM | ? | .

Compound activity from PubChem.
